AMA1 RON2 block: qHTS for Inhibitors of AMA1-RON; Towards Development of Antimalarial Drug Lead: Primary Screen. hit rate 0.2% among 360,000. AlphaScreen AMA1-biotinylated RON2 peptide binding. Plasmodium falciparum AMA1 (3D7) - RON2 peptide interaction. Potency, µM (titrated, usually from 58.2 µM), without a hit: at the top dose activity change, negative = inhibition, usual class: inhibitors. AID 720542, 2013;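 further: 0% = vehicle wells and -100% = peptide control; nearly all actives have a fitted effect of over 45% in size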
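AMA1 (3D7) with his tag at 25 nM final met compounds first, then biotinylated RON2 peptide at 25 nM; detection used donor plus acceptor beads, 10 µg/mL apiece, read by AlphaScreen after 30 min at room temperature.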
Sm TGR inh: qHTS Assay for the Inhibitors of Schistosoma Mansoni Peroxiredoxins; Schistosoma mansoni thioredoxin glutathione reductase (TGR), Q962Y6; purified TGR, DTNB reduction, TNB absorbance 405 nm; Potency, µM (highest dose often 114 µM), inactives show at the top dose activity change, negative = inhibition, actives largely listed as inhibitors; hit rate 3% among 360,000; further: nearly all actives have a fitted effect of over 60% in size
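TGR 20 nM + NADPH 100 uM (dispensed conc.), cpd preinc 15 min RT; start with NADPH (500 uM addition) then DTNB (15 mM addition). Kinetic TNB absorbance, 405 nm filter. Four-parameter Hill fit across titration.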
RE007 growth inh: qHTS Assay for Inhibitors of the HIV-1 protein Vpr | hit rate 0.21% among 360,000 | S. pombe RE007 Vpr strain, BacTiter-Glo ATP luminescence, 24 h | Potency, µM (highest dose often 92.2 µM), for the others: at the top dose activity change, negative = less growth, hits mostly inhibitors; active means well fitted falling curve with a large enough effect; inconclusive means small, poorly fitted or top-dose-only effect; inactive means no such curve, though single readings can be large or run the other way; further: nearly all actives have a fitted effect of over 50% in size
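Fission yeast RE007 carrying one integrated HIV-1 vpr copy, seeded at OD 0.01 in PMG+AL medium with 23 nL pinned compound. Grown 24 h at 30 degrees; viability read by BacTiter-Glo luminescence after 5 min.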
AmpC inh no detg: qHTS Inhibitors of AmpC Beta-Lactamase (assay without detergent). P00811. AmpC nitrocefin hydrolysis, absorbance 480 nm, 0.0001% Triton. Potency, µM (titrated, usually from 57.1 µM), for inactives: at the highest dose activity change, negative = inhibition, most hits filed as inhibitors. hit rate 0.52% among 330,000;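 further: plate controls were no compound for no effect and no enzyme for full effect; nearly all actives have a fitted effect of over 20% in size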
Target sequence (P00811 whole entry, looked up): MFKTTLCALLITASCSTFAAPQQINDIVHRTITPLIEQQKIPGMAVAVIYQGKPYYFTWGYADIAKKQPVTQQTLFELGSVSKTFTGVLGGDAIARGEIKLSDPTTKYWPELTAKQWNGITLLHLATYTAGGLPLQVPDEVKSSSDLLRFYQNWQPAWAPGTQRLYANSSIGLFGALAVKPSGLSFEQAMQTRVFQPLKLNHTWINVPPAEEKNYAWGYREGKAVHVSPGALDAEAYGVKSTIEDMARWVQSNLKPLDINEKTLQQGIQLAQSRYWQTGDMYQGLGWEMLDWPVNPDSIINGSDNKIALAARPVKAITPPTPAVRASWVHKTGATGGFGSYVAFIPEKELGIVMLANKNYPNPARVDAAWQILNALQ
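20 mM phosphate pH 7.0 + 0.01% (detergent screen) or 0.0001% Triton X-100; 5.3 nM AmpC reagent; cpd preinc 15 min RT; nitrocefin (800 uM stock) to start; A480 q20 s × 4 min; Activity was normalised to no-enzyme and no-compound control wells.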
AmpC inh detg: qHTS Inhibitors of AmpC Beta-Lactamase (assay with detergent); AmpC hydrolysis of nitrocefin, absorbance 480 nm, 0.01% Triton; Potency, µM (doses to about 114 µM), inactives show at the top dose activity change, negative = inhibition, actives largely listed as inhibitors; hit rate 0.041% among 370,000;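 further: 0% = no-compound wells and -100% = no-enzyme wells; nearly all actives have a fitted effect of over 25% in size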
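20 mM phosphate pH 7.0 + 0.01% (detergent screen) or 0.0001% Triton X-100; 5.3 nM AmpC reagent; cpd preinc 15 min RT; nitrocefin (800 uM stock) to start; A480 q20 s × 4 min; Activity was normalised to no-enzyme and no-compound control wells.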
* hit, by the source's call; u = inconclusive; x = no result shown; [ ] = remark or other dose. An excerpt weighted towards active compounds, which were near 3.2% of everything screened. Unless noted, the call rests on the fitted dose curve; in most records, active means well fitted curve in the direction sought with a large enough effect; inconclusive means small, poorly fitted or top-dose-only effect, or another doubt; inactive means no such curve, though single readings can be large; an effect the other way counts as inactive or inconclusive. Unless noted, on the % scale 0 is the no-effect control and ±100 the full control effect; potency means the concentration at half of the fitted maximal effect.

SMILES	AMA1 RON2 block	Sm TGR inh	RE007 growth inh	AmpC inh no detg	AmpC inh detg
CCCc1noc(-c2ccc(NCc3ccc(C)cc3)c([N+](=O)[O-])c2)n1	x	0%	x	x	33%
CCSC1=NC2(CCCCC2)Nc2sc3c(c21)CCCC3	-5%	56µM*	40µM*	-24%	u
Cc1nc2sc3c(c2c(=O)n1NC(=O)CCBr)CCCC3	104%	40µM*	2%	-10%	1%
CNc1cccccc1=S	u	5.6µM*	-29%	29%	0%
CCN(CC)C(=O)c1sc2c(c1C)c(=O)n(-c1ccc(Cl)c(Cl)c1)c(=O)n2Cc1ccccc1C#N	x	0%	x	x	-5%
COc1cc(CN2CCNC(=O)C2CC(=O)NCCC2=CCCCC2)cc(OC)c1 (centres undefined)	-1%	40µM*	0%	76%	0%
Cn1cnc([N+](=O)[O-])c1Sc1ncn[nH]1	-11%	2.8µM*	x	-17%	3%
O=C(Nc1c(Cl)ccc2nsnc12)c1cccnc1	1%	3%	-2%	-9%	u
NC[C@H](O)c1ccc(O)c(O)c1	2.8µM*	u	-8%	-34%	-14%
OCCCc1nc2n(n1)C(c1cccs1)C=C(c1ccccc1)N2 (centres undefined)	x	u	x	-1%	1%
CCc1cccc(C)c1NC(=O)C1=C(C)C(=O)OC12CCC(C)CC2 (centres undefined)	x	1%	x	x	11%
Cc1ccc(CNC(=O)c2ccc3c(c2)NC(=O)C(CS(=O)(=O)Cc2cccc(C)c2)N3)cc1 (centres undefined)	x	-2%	x	x	10%
CCCOc1ccc(N2C(=O)CC(N3CCN(c4ccc([N+](=O)[O-])cc4)CC3)C2=O)cc1 (centres undefined)	-3%	-31%	0%	48%	-17%
CCN1C(=O)c2ccccc2Sc2ccc(NC(=O)COc3ccc(Cl)cc3)cc21	x	11%	x	x	5%
Cc1cc(C)c2c(NC(=O)CCl)nn(C)c2n1	-7%	32µM*	13%	-6%	-1%
O=C(NCc1ccccc1)C(c1ccc(C(F)(F)F)cc1)n1c(=O)c(-c2cc3ccccc3[nH]2)nc2ccccc21 (centres undefined)	48%	x	7%	x	x
CCOc1ccc(C(=O)NCC(c2ccc3c(c2)OCO3)N2CCN(c3ccc(F)cc3)CC2)cc1 (centres undefined)	x	4%	x	x	2%
COc1ccc(CN(C)Cc2c(O)ccc3cc(Br)ccc23)cc1OC	34%	8.9µM*	-16%	12%	-12%
CC(C)C1CC(CCNCc2ccc(N(C)C)cc2)(c2ccccc2)CCO1 (centres undefined)	u	-8%	21%	2%	-4%
CCC(C)Sc1nc2c(cnn2-c2ccc(C)c(C)c2)c(=O)[nH]1 (centres undefined)	-2%	3%	-1%	40µM*	-14%
NS(=O)(=O)c1ccc(NC(=O)/C=C/c2cn(-c3ccccc3)nc2-c2cccc(Cl)c2)cc1	-20%	x	12%	2.5µM*	-9%
Cc1ccc(/C=C/S(=O)(=O)NCC(=O)OCC(=O)Nc2ccc(C(N)=O)cc2)cc1	-5%	-3%	10%	-10%	u
CCOc1ccc(Br)cc1CNc1ccc2c(c1)OCCO2	32µM*	-32%	-17%	-43%	-14%
O=[N+]([O-])c1ccc(N/N=C/c2cccc(O)c2O)cc1	-3%	0%	5%	18µM*	-15%
COc1ccc(CCNC(=O)c2cc3c(=O)n(C)c4ccccc4c3s2)cc1OC	x	-1%	x	x	2%
SMILES	AMA1 RON2 block	Sm TGR inh	RE007 growth inh	AmpC inh no detg	AmpC inh detg
Cc1c(C(=O)Nc2cccc(C(F)(F)F)c2)sc2nc3n(c(=O)c12)CCCC3	x	-36%	x	x	-2%
COc1ccc(Cn2c(=O)c3oc4ccccc4c3n(Cc3ccc(Cl)cc3)c2=O)cc1	x	3%	x	x	11%
CCOC(=O)C1(Cc2cccc(OC)c2)CCCN(C(=O)c2cc(CC(C)C)[nH]n2)C1 (centres undefined)	-14%	2%	3%	92%	-5%
Cc1ccc(CN2CCNC(=O)C2CC(=O)NC2CCCCCC2)o1 (centres undefined)	9%	u	8%	15%	-5%
COc1ccc(Cl)cc1NC(=O)c1c(NCc2cccnc2)sc2c1CCC(C)C2 (centres undefined)	x	u	x	x	2%
C=CCOc1ccc(C2/C(=C(\O)c3ccc4c(c3)CC(C)O4)C(=O)C(=O)N2CCN2CCOCC2)cc1OCC (centres undefined)	8%	40µM*	-6%	58%	0%
CCC(C(=O)OC)n1nnc2sc(-c3ccccc3)cc2c1=O (centres undefined)	x	0%	x	x	13%
N#CC1(c2ccccc2)CCC(=NNS(=O)(=O)c2ccccc2)CC1 (centres undefined)	0%	40µM*	19%	-20%	3%
O=C(O)C1C2C=CC(O2)C1C(=O)NCCC1=CCCCC1 (centres undefined)	2%	22µM*	-1%	63%	5%
O=C(CCc1ccccc1)NN1C(=O)C2C3C=CC(O3)C2C1=O (centres undefined)	31%	x	10%	-19%	-1%
CC(=O)OCC1=C(C(=O)O)N2C(=O)C(NC(=O)c3ccc(COc4c(C)cccc4Cl)o3)C2SC1 (centres undefined)	15%	20µM*	13%	-16%	-10%
c1ccc(-c2ncc3ccccn23)cc1	4%	40µM*	-17%	-29%	2%
COc1ccc(NC(=O)c2ccc(NC(=O)CCS(=O)(=O)c3cccs3)cc2)cc1Cl	x	4%	x	x	17%
O=C(Nc1ccccc1N(C(=O)c1ccco1)S(=O)(=O)c1cccs1)c1ccco1	-10%	45µM*	9%	-22%	u
N#CCC(=N)N1CCN(c2ccccc2)CC1	-8%	15%	9%	-33%	0%
CCn1cc(C(=O)N2CCN(c3cccc(C)c3)C(C)C2)c(=O)c2cc(S(=O)(=O)N3CCOCC3)ccc21 (centres undefined)	x	0%	x	x	2%
C(=C\c1ccccc1)/C=N/Nc1ccc2nncn2n1	2%	0%	-7%	-15%	5%
COc1cc2cc(CCCOC(=O)c3ccc4c(c3)OCO4)oc(=O)c2cc1OC	-7%	50µM*	-16%	108%	1%
O=C1c2cccnc2C(Nc2ccccc2)N1Cc1ccco1 (centres undefined)	-14%	25µM*	-9%	-6%	-1%
CCn1c(CN2CCCCC2)nc2cc(NC(=O)COc3ccccc3C(C)(C)C)ccc21	x	0%	x	x	-3%
COc1cc(CNc2ncc(-c3ccc(Br)cc3)n2C)cc(OC)c1O	-19%	16µM*	-11%	2%	-16%
C[C@]12CC[C@@H]3c4ccc(O)cc4CC[C@H]3[C@@H]1CC[C@@H]2OC(=O)CCC(=O)O	-11%	45µM*	1%[18.4 µM]	-55%	-13%
O=C(CSc1nnc(-c2ccccc2Cl)o1)N1CCCc2ccccc21	x	0%	x	x	-1%

Compound activity as filed in PubChem.
